Experimental data reported in publication PMC12864922, “TDP-43 directly inhibits mRNA accumulation in neurites through modulation of mRNA stability”.
Over roughly 9,900 sequences, “r (bound/input frequency ratio)” has its median near 0.7; the highest 2% begin near 6.5. Shown is part of a subset that was picked to be rich in the highest values.

B1: ENSMUSG00000042529.155|Kcnj12|40:44 (ssRNA)
RNA: GGGAGUUCUACAGUCCGACGAUCGCUUCGAUAUCCGCAUGCUAAGAGUGGGUGCUUCUUAGAAAAGGACACUCAGGAAAUUACAUACGGGUCUGGGUCCCACAUCCCCAGGAAGUGGGUCAGCCCCACGUCCCCCGCUGGACUCACAGCUUGAGUUGUGCCUUAGAGACUCUGGUUGUCUGGCUUCCGUCAUUUCUGGUUUUCUCAGACUUGUUUAAUCUUUCCCUACUGCCCUAAGUCCACUCAUGAAGCUCCCCAGGCCCUUCUGAGAUUGCAGAGGCUGCUUGCUCAUAGCCAUGACCCUCUCUUGCGGUCGCACUAGUGUGGAAUUCUCGGGUGUCAAGG
B2: ENSMUSG00000031028.502|Tub (ssRNA)
RNA: GGGAGUUCUACAGUCCGACGAUCGCUUCGAUAUCCGCAUGCUACAAGUAAGGUGUGUGCCUCUGGGAAGACAGGAGUCGGAAGCCAAGGUGUGUGGCAACAGUCUGGAAGAGAGCUUUUGGUAAUCAUACCGUCUUCAGUGACAAGGCAACAAUGCUGUAAAGUGGGUUUGUUUGGUUUUGUUUUUUCUUUCUCUUUUAUGGAAAUGGCAGGUCUAUUUGCCUCAAACGUUAUGUAGAAGUAGUUCUAAGUUUAACAAGCAAUAGAGAUGACUGCUUAGCUAGGAUCUGCAGGGAGCUCUGCUCUCUUGCGGUCGCACUAGUGUGGAAUUCUCGGGUGUCAAGG
B3: ENSMUSG00000042529.125|Kcnj12|220:224 (ssRNA)
RNA: GGGAGUUCUACAGUCCGACGAUCGCUUCGAUAUCCGCAUGCUAGUGGGGCCCACUAGGGUGAAUCUGGCUUGCUCUUCUGUUUGAUGUUGUUGUACCUCAGCUGCCUCAGGGCUGGGUUUAGACACCCCUUCCCCCACCCCCACUCCGUACUCCCUGUUGUGCUUCCCUUCCUAUUUAGUCCCAGGUCUCCACCCCUUGCAGCGAGGGGGCAUAGGAAACACCAGAGUGGGUGCUUCUUAGAAAAGGACACUCAGGAAAUUACAUACGGGUCUGGGUCCCACAUCCCCAGGAAGUGGGUCAGCCUCUUGCGGUCGCACUAGUGUGGAAUUCUCGGGUGUCAAGG
B4: ENSMUSG00000031028.204|Tub|197:201;203:208 (ssRNA)
RNA: GGGAGUUCUACAGUCCGACGAUCGCUUCGAUAUCCGCAUGCUACUCUUCCCAGUUCCAGAGAUGAAACCCCUCCGAGUUAAUGUAUAAGGUUGGAAACCUUUCAGUAGGGAAUCAGGCAGUUCCCUGUUGAAAGUUGUCUGAGUUUUUGCACACCAUUCUGAUCUGAUGUGGCCUGUGCCUGGCUCCUCUAUGAGGACUUCGAGCUGUGCACAGACCUUAGCAGGACCACUGCACACUUACACACACACACACAGGCAGCCCAAGGGUUCUGGGGCUGGGCUUGGACACGCCCUCCAUUGGGACUCUUGCGGUCGCACUAGUGUGGAAUUCUCGGGUGUCAAGG
B5: ENSMUSG00000032194.8|Kank2 (ssRNA)
RNA: GGGAGUUCUACAGUCCGACGAUCGCUUCGAUAUCCGCAUGCUAGCCGAGGAGUGAAUACAGGGAGGAGCCAGUGAGUCCCCCAGGACCCACCAGCCACAAGCCACGCAUCAAACCGUCCCUCCUCCAUCCCUCUGUCCCAUUCUGCCUCGGCAUUCCUCAGCCCCUGAACUUCCCUGAGGGAGCCCUGACAUCUACCAGGCUCAAGCUCCUGGAAGCCUUUCCCAGCACCCUGGGUUCAAAGCCAGAAAGCCAAGCUACAUUCUCCUCCCAGUUGGCACCAGUUGACAACGCCUUGGGUGUGGCUCUUGCGGUCGCACUAGUGUGGAAUUCUCGGGUGUCAAGG
B6: ENSMUSG00000031028.492|Tub|69:75;106:112 (ssRNA)
RNA: GGGAGUUCUACAGUCCGACGAUCGCUUCGAUAUCCGCAUGCUAUUUAAAUGAACAUGGGGUGGUGAUGGUGCCUUAACAAUCUUGACACUAAGGUGAAGCAAGCAAGUAAGCACACACCCUCUGGGAAGACAGGAGUCGGAAGCCAAGCACACACGCAACAGUCUGGAAGAGAGCUUUUGGUAAUCAUACCGUCUUCAGUGACAAGGCAACAAUGCUGUAAAGUGGGUUUGUUUGGUUUUGUUUUUUCUUUCUCUUUUAUGGAAAUGGCAGGUCUAUUUGCCUCAAACGUUAUGUAGAAGUAGCUCUUGCGGUCGCACUAGUGUGGAAUUCUCGGGUGUCAAGG
B7: ENSMUSG00000061578.750|Ksr2 (ssRNA)
RNA: GGGAGUUCUACAGUCCGACGAUCGCUUCGAUAUCCGCAUGCUACAAGUUUGAGUCUCCAUAUGGGCCCUUCCUGUCCUCAUGCCCUGCCUGUCUUCAUUCCACCCAUCCACCCUCCUAAGGAUUGGUCUUGUUCCGAGAGUGAUCCUGGUAACGCCAAGCCUCCCUCUGCCCCUGUGUUGGCUUCUGUGACGGACUACCACACACCAAGAGGUUUUUCACAGUGAAGAUGUAUGCUCUCACCAUCCUACAGAUGCAAAGACCAAACACAAAGUGUCUGCAUGACCUUCCCCCUCUGGAAUUUGCUCUUGCGGUCGCACUAGUGUGGAAUUCUCGGGUGUCAAGG
B8: ENSMUSG00000028439.174|Fam219a (ssRNA)
RNA: GGGAGUUCUACAGUCCGACGAUCGCUUCGAUAUCCGCAUGCUAUGGUAUGGUAUGGUAUGGUAUGCACAUGUGUGUGCAUGUGUGUGUGCCUGUGUGUGUGCGUGUGCGUGUGUGUAUGUGUGUGCGUGUGUGUGUGUGUGUGUUGUACCCGAGUGUGUGUUGAGCCUAUCUGUCCAGGGAACCAGAUUGGUGUCCGAGAUGAGGAAAUGGCUGUGGCCUGGGAAAUCAGUGAGAGGCCGCUUGGGAAUGAGAAUGCAGUGGACUGAAAGCACAGCCUGGCCAUCUGGAACCUGGGUUCUGGUCUCUUGCGGUCGCACUAGUGUGGAAUUCUCGGGUGUCAAGG
B9: ENSMUSG00000028439.171|Fam219a (ssRNA)
RNA: GGGAGUUCUACAGUCCGACGAUCGCUUCGAUAUCCGCAUGCUAAUAUGGUAUGGUAUGGUAUGGUAUGGUAUGGUAUGGUAUGCACAUGUGUGUGCAUGUGUGUGUGCCUGUGUGUGUGCGUGUGCGUGUGUGUAUGUGUGUGCGUGUGUGUGUGUGUGUGUUGUACCCGAGUGUGUGUUGAGCCUAUCUGUCCAGGGAACCAGAUUGGUGUCCGAGAUGAGGAAAUGGCUGUGGCCUGGGAAAUCAGUGAGAGGCCGCUUGGGAAUGAGAAUGCAGUGGACUGAAAGCACAGCCUGGCCAUCCUCUUGCGGUCGCACUAGUGUGGAAUUCUCGGGUGUCAAGG
B10: ENSMUSG00000028439.175|Fam219a (ssRNA)
RNA: GGGAGUUCUACAGUCCGACGAUCGCUUCGAUAUCCGCAUGCUAGGUAUGGUAUGGUAUGCACAUGUGUGUGCAUGUGUGUGUGCCUGUGUGUGUGCGUGUGCGUGUGUGUAUGUGUGUGCGUGUGUGUGUGUGUGUGUUGUACCCGAGUGUGUGUUGAGCCUAUCUGUCCAGGGAACCAGAUUGGUGUCCGAGAUGAGGAAAUGGCUGUGGCCUGGGAAAUCAGUGAGAGGCCGCUUGGGAAUGAGAAUGCAGUGGACUGAAAGCACAGCCUGGCCAUCUGGAACCUGGGUUCUGGUCCCAGCCUCUUGCGGUCGCACUAGUGUGGAAUUCUCGGGUGUCAAGG
B11: ENSMUSG00000028439.172|Fam219a (ssRNA)
RNA: GGGAGUUCUACAGUCCGACGAUCGCUUCGAUAUCCGCAUGCUAUAUGGUAUGGUAUGGUAUGGUAUGGUAUGGUAUGCACAUGUGUGUGCAUGUGUGUGUGCCUGUGUGUGUGCGUGUGCGUGUGUGUAUGUGUGUGCGUGUGUGUGUGUGUGUGUUGUACCCGAGUGUGUGUUGAGCCUAUCUGUCCAGGGAACCAGAUUGGUGUCCGAGAUGAGGAAAUGGCUGUGGCCUGGGAAAUCAGUGAGAGGCCGCUUGGGAAUGAGAAUGCAGUGGACUGAAAGCACAGCCUGGCCAUCUGGAACCUCUUGCGGUCGCACUAGUGUGGAAUUCUCGGGUGUCAAGG
B12: ENSMUSG00000028439.170|Fam219a (ssRNA)
RNA: GGGAGUUCUACAGUCCGACGAUCGCUUCGAUAUCCGCAUGCUAUGUAUGAUAUGGUAUGGUAUGGUAUGGUAUGGUAUGGUAUGGUAUGCACAUGUGUGUGCAUGUGUGUGUGCCUGUGUGUGUGCGUGUGCGUGUGUGUAUGUGUGUGCGUGUGUGUGUGUGUGUGUUGUACCCGAGUGUGUGUUGAGCCUAUCUGUCCAGGGAACCAGAUUGGUGUCCGAGAUGAGGAAAUGGCUGUGGCCUGGGAAAUCAGUGAGAGGCCGCUUGGGAAUGAGAAUGCAGUGGACUGAAAGCACAGCCUGCUCUUGCGGUCGCACUAGUGUGGAAUUCUCGGGUGUCAAGG
B13: ENSMUSG00000028439.173|Fam219a (ssRNA)
RNA: GGGAGUUCUACAGUCCGACGAUCGCUUCGAUAUCCGCAUGCUAAUGGUAUGGUAUGGUAUGGUAUGGUAUGCACAUGUGUGUGCAUGUGUGUGUGCCUGUGUGUGUGCGUGUGCGUGUGUGUAUGUGUGUGCGUGUGUGUGUGUGUGUGUUGUACCCGAGUGUGUGUUGAGCCUAUCUGUCCAGGGAACCAGAUUGGUGUCCGAGAUGAGGAAAUGGCUGUGGCCUGGGAAAUCAGUGAGAGGCCGCUUGGGAAUGAGAAUGCAGUGGACUGAAAGCACAGCCUGGCCAUCUGGAACCUGGGUCUCUUGCGGUCGCACUAGUGUGGAAUUCUCGGGUGUCAAGG
B14: ENSMUSG00000028439.174|Fam219a|3:22;27:34;37:46;49:58;60:64;66:82;84:101;111:118 (ssRNA)
RNA: GGGAGUUCUACAGUCCGACGAUCGCUUCGAUAUCCGCAUGCUAUGCAUACCAUACCAUACCAUACCACAACACACACCAACACACACACCCACACACACACCCACACCCACACACAUACACACACCCACACACACACACACACAUGUACCCGACACACACAUGAGCCUAUCUGUCCAGGGAACCAGAUUGGUGUCCGAGAUGAGGAAAUGGCUGUGGCCUGGGAAAUCAGUGAGAGGCCGCUUGGGAAUGAGAAUGCAGUGGACUGAAAGCACAGCCUGGCCAUCUGGAACCUGGGUUCUGGUCUCUUGCGGUCGCACUAGUGUGGAAUUCUCGGGUGUCAAGG
B15: ENSMUSG00000028439.176|Fam219a (ssRNA)
RNA: GGGAGUUCUACAGUCCGACGAUCGCUUCGAUAUCCGCAUGCUAGUAUGGUAUGCACAUGUGUGUGCAUGUGUGUGUGCCUGUGUGUGUGCGUGUGCGUGUGUGUAUGUGUGUGCGUGUGUGUGUGUGUGUGUUGUACCCGAGUGUGUGUUGAGCCUAUCUGUCCAGGGAACCAGAUUGGUGUCCGAGAUGAGGAAAUGGCUGUGGCCUGGGAAAUCAGUGAGAGGCCGCUUGGGAAUGAGAAUGCAGUGGACUGAAAGCACAGCCUGGCCAUCUGGAACCUGGGUUCUGGUCCCAGCCUCGGCCUCUUGCGGUCGCACUAGUGUGGAAUUCUCGGGUGUCAAGG

What follows are binders tested against TDP-43 (Homo sapiens, UniProt Q13148 1-414) (assay: RNA Bind-n-Seq with designed 260-mer pool; 25 mM Tris-HCl, 150 mM KCl, 3 mM MgCl2, BSA (printed 500 mg/mL), 20 units/mL SUPERase IN; pH not stated; 500 nM RNA pool, 1 h, 4 C; TDP-43 5, 50, 500 nM; high values mean tight binding). Conditions: protein: recombinant; tags: SBP (GST cleaved off with PreScission; pGEX-GST-SBP).
Sequence of TDP-43 (Q13148 whole entry): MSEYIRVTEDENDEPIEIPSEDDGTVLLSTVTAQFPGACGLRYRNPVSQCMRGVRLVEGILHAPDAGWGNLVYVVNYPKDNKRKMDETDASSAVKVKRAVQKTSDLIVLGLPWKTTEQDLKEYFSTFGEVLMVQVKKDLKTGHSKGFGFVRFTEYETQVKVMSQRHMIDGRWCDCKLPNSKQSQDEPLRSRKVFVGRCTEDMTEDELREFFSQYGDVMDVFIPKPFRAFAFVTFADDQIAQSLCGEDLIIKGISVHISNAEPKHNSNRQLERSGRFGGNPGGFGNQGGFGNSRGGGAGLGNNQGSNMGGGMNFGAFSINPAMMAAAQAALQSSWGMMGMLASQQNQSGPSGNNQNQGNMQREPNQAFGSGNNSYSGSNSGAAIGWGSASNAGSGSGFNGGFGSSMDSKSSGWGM
Method in brief: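 An in vitro-transcribed pool of 260-nt 3′ UTR oligos (500 nM) was incubated for 1 h at 4 °C with recombinant SBP-tagged TDP-43 at 5, 50 or 500 nM held on streptavidin beads. The buffer contained 25 mM Tris-HCl, 150 mM KCl, 3 mM MgCl2, BSA and SUPERase IN. Biotin-eluted bound RNA was sequenced, and binding, R, is each oligo's normalized read abundance in the bound sample over that in input.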

Q: Which binding signal does the source give for B1 here?
A: Its binding signal is 0.524 R (bound/input frequency ratio).

Q: B2 was tested. Which binding signal did it give?
A: The binding signal was 0.806 R (bound/input frequency ratio).

Q: B3 was tested. Which binding signal did it give?
A: The binding signal was 0.802 R (bound/input frequency ratio).

Q: With B4 as the binder, how does the binding signal read?
A: The binding signal was 1.16 R (bound/input frequency ratio).

Q: With B5 as the binder, how does the binding signal read?
A: The binding signal was 1.4 R (bound/input frequency ratio).

Q: Which binding signal does the source give for B6 here?
A: Its binding signal is 0.828 R (bound/input frequency ratio).

Q: How did the binding signal turn out when B7 was run?
A: Its binding signal is 0.725 R (bound/input frequency ratio).

Q: B8 was tested. Which binding signal did it give?
A: The binding signal was 7.57 R (bound/input frequency ratio).

Q: For B9, which binding signal is on record?
A: Its binding signal is 8.2 R (bound/input frequency ratio).

Q: B10 was tested. Which binding signal did it give?
A: Its binding signal is 7.42 R (bound/input frequency ratio).

Q: How did the binding signal turn out when B11 was run?
A: The binding signal was 6.41 R (bound/input frequency ratio).

Q: B12 was tested. Which binding signal did it give?
A: The binding signal was 6.06 R (bound/input frequency ratio).

Q: Which binding signal does the source give for B13 here?
A: The binding signal was 6.03 R (bound/input frequency ratio).

Q: How did the binding signal turn out when B14 was run?
A: Its binding signal is 1.59 R (bound/input frequency ratio).

Q: Which binding signal does the source give for B15 here?
A: The binding signal was 5.69 R (bound/input frequency ratio).
